Reference: PubChem BioAssay AID1159580 (chemical genetic matrix, 2015)
Out of some 5,500 compounds screened, about 2,000 (36%) were called active. Not shown: some 18% with an inconclusive outcome. Rule as the data show it: active = normalized growth mostly below about 0.91 (no sharp cut-off); inconclusive = no clear call, values can overlap the other calls; inactive = mostly above about 0.92. Some of the results follow.

Assay: chemical genetic growth profiling, strain panel (AID 1159580);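 also: tested at 20 µM; growth read once vehicle control cultures reached saturation at 30 °C; 1 = growth at the plate median or of vehicle wells; lower values mean less growth of the strain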
Conditions: growth OD

Measured: normalized growth

CCCC1O[C@@H]2CC3C4CCC5=CC(=O)C=CC5(C)C4[C@@H](O)CC3(C)[C@]2(C(=O)CO)O1 (some centres not stated)
inactive: S. cerevisiae deletion strains, locus YJR075W, strain HOC1, active compounds read low 1 | S. cerevisiae deletion strains, locus YKL009W, strain mrt4, active compounds read low 1.03 | S. cerevisiae deletion strains, locus YKL068W, active compounds read low 1 | S. cerevisiae deletion strains, locus YKL085W, strain MDH1 (second series), active compounds read low 0.994 | S. cerevisiae deletion strains, locus YKL085W, strain MDH1, active compounds read low 0.994 | S. cerevisiae deletion strains, locus YKL160W, strain elf1, active compounds read low 1.01 | S. cerevisiae deletion strains, locus YKL190W, strain CNB1, active compounds read low 0.995 | S. cerevisiae deletion strains, locus YKR001C, strain vps1, active compounds read low 0.997 | S. cerevisiae deletion strains, locus YKR026C, strain gcn3, active compounds read low 1.01 | S. cerevisiae deletion strains, locus YKR091W, strain srl3, active compounds read low 1 | S. cerevisiae deletion strains, locus YLL001W, strain dnm1, active compounds read low 1.02 | S. cerevisiae deletion strains, locus YLL026W, active compounds read low 1.01 | S. cerevisiae deletion strains, locus YLL041C, strain sdh2, active compounds read low 1.01 | S. cerevisiae deletion strains, locus YLR027C, strain aat2, active compounds read low 1 | S. cerevisiae deletion strains, locus YLR039C, strain RIC1, active compounds read low 1.02 | S. cerevisiae deletion strains, locus YLR058C, strain SHM2, active compounds read low 1 | S. cerevisiae deletion strains, locus YLR102C, strain apc9, active compounds read low 1.02 | S. cerevisiae deletion strains, locus YLR113W, strain HOG1, active compounds read low 0.931 | S. cerevisiae deletion strains, locus YLR221C, strain rsa3, active compounds read low 0.986 | S. cerevisiae deletion strains, locus YLR258W, strain gsy2, active compounds read low 1.02 | S. cerevisiae deletion strains, locus YLR262C, strain YPT6 (second series), active compounds read low 1 | S. cerevisiae deletion strains, locus YLR262C, strain YPT6, active compounds read low 1 | S. cerevisiae deletion strains, locus YLR268W, strain sec22, active compounds read low 1 | S. cerevisiae deletion strains, locus YLR320W, strain mms22, active compounds read low 1.01 | S. cerevisiae deletion strains, locus YLR330W, strain CHS5, active compounds read low 1 | S. cerevisiae deletion strains, locus YLR342W, strain FKS1 (second series), active compounds read low 1.02 | S. cerevisiae deletion strains, locus YLR342W, strain FKS1, active compounds read low 1.01 | S. cerevisiae deletion strains, locus YLR357W, strain rsc2, active compounds read low 1.03 | S. cerevisiae deletion strains, locus YLR370C, strain arc18, active compounds read low 1.01 | S. cerevisiae deletion strains, locus YLR371W, strain rom2, active compounds read low 1.02 | S. cerevisiae deletion strains, locus YLR384C, strain iki3, active compounds read low 1.01 | S. cerevisiae deletion strains, locus YLR418C, strain cdc73, active compounds read low 0.978 | S. cerevisiae deletion strains, locus YML016C, strain PPZ1, active compounds read low 1.01 | S. cerevisiae deletion strains, locus YML032C, strain rad52, active compounds read low 1.04 | S. cerevisiae deletion strains, locus YML120C, strain ndi1, active compounds read low 1 | S. cerevisiae deletion strains, locus YML124C, strain tub3, active compounds read low 1.01 | S. cerevisiae deletion strains, locus YMR058W, strain fet3, active compounds read low 1 | S. cerevisiae deletion strains, locus YMR078C, strain ctf18, active compounds read low 1.02 | S. cerevisiae deletion strains, locus YMR125W, strain sto1, active compounds read low 1 | S. cerevisiae deletion strains, locus YMR129W, active compounds read low 1.01 | S. cerevisiae deletion strains, locus YMR205C, strain PFK2, active compounds read low 1 | S. cerevisiae deletion strains, locus YMR223W, strain ubp8, active compounds read low 1.03 | S. cerevisiae deletion strains, locus YMR231W, strain pep5, active compounds read low 1.01 | S. cerevisiae deletion strains, locus YMR263W, strain SAP30, active compounds read low 0.999 | S. cerevisiae deletion strains, locus YMR307W, strain GAS1, active compounds read low 1.06 | S. cerevisiae deletion strains, locus YNL067W, strain RPL9B, active compounds read low 0.99 | S. cerevisiae deletion strains, locus YNL071W, strain lat1, active compounds read low 1 | S. cerevisiae deletion strains, locus YNL128W, strain TEP1, active compounds read low 1 | S. cerevisiae deletion strains, locus YNL153C, strain GIM3, active compounds read low 0.992 | S. cerevisiae deletion strains, locus YNL183C, strain NPR1, active compounds read low 0.962 | S. cerevisiae deletion strains, locus YNL209W, strain ssb2, active compounds read low 1.02 | S. cerevisiae deletion strains, locus YNL233W, strain BNI4, active compounds read low 1.01 | S. cerevisiae deletion strains, locus YNL248C, strain rpa49, active compounds read low 1.04 | S. cerevisiae deletion strains, locus YNL250W, strain rad50, active compounds read low 1.02 | S. cerevisiae deletion strains, locus YNL271C, strain bni1, active compounds read low 1.02 | S. cerevisiae deletion strains, locus YNL298W, strain CLA4, active compounds read low 1.02 | S. cerevisiae deletion strains, locus YNL307C, strain MCK1, active compounds read low 1.03 | S. cerevisiae deletion strains, locus YNL322C, strain KRE1 (second series), active compounds read low 1.01 | S. cerevisiae deletion strains, locus YNL322C, strain KRE1, active compounds read low 1 | S. cerevisiae deletion strains, locus YNR049C, strain mso1, active compounds read low 0.997 | S. cerevisiae deletion strains, locus YNR052C, strain pop2, active compounds read low 1.02 | S. cerevisiae deletion strains, locus YOL006C, strain TOP1, active compounds read low 1 | S. cerevisiae deletion strains, locus YOL012C, strain htz1 1.19 | S. cerevisiae deletion strains, locus YOL147C, strain pex11, active compounds read low 1.02 | S. cerevisiae deletion strains, locus YOR001W, strain rrp6, active compounds read low 0.975 | S. cerevisiae deletion strains, locus YOR061W, strain CKA2, active compounds read low 1 | S. cerevisiae deletion strains, locus YOR069W, strain VPS5, active compounds read low 1 | S. cerevisiae deletion strains, locus YOR070C, strain gyp1, active compounds read low 1.01 | S. cerevisiae deletion strains, locus YOR080W, strain dia2, active compounds read low 0.999 | S. cerevisiae deletion strains, locus YOR083W, strain WHI5, active compounds read low 0.991 | S. cerevisiae deletion strains, locus YOR106W, strain vam3, active compounds read low 1.03 | S. cerevisiae deletion strains, locus YOR136W, strain idh2, active compounds read low 1.03 | S. cerevisiae deletion strains, locus YOR144C, strain elg1, active compounds read low 1.01 | S. cerevisiae deletion strains, locus YOR184W, strain ser1, active compounds read low 1.05 | S. cerevisiae deletion strains, locus YOR231W, strain MKK1, active compounds read low 0.961 | S. cerevisiae deletion strains, locus YOR265W, strain rbl2, active compounds read low 1 | S. cerevisiae deletion strains, locus YOR270C, strain vph1, active compounds read low 1.06 | S. cerevisiae deletion strains, locus YOR290C, strain snf2, active compounds read low 1.03 | S. cerevisiae deletion strains, locus YOR316C, strain cot1, active compounds read low 1.02 | S. cerevisiae deletion strains, locus YPL051W, strain arl3, active compounds read low 0.998 | S. cerevisiae deletion strains, locus YPL055C, strain LGE1, active compounds read low 0.999 | S. cerevisiae deletion strains, locus YPL078C, strain atp4, active compounds read low 1.02 | S. cerevisiae deletion strains, locus YPL106C, strain sse1, active compounds read low 1.08 | S. cerevisiae deletion strains, locus YPL240C, strain hsp82, active compounds read low 0.995 | S. cerevisiae deletion strains, locus YPL241C, strain CIN2, active compounds read low 0.998 | S. cerevisiae deletion strains, locus YPL256C, strain CLN2, active compounds read low 1.03 | S. cerevisiae deletion strains, locus YPR119W, strain clb2, active compounds read low 1.01 | S. cerevisiae deletion strains, locus YPR141C, strain kar3, active compounds read low 1.02 | S. cerevisiae deletion strains, locus YPR163C, strain tif3, active compounds read low 1.03 | S. cerevisiae deletion strains, locus YPR167C, strain met16, active compounds read low 1.02 | S. cerevisiae deletion strains, strain wtn01, active compounds read low 0.984 | S. cerevisiae strains, strain wild type, active compounds read low 0.999
